# Tau fluor counter – counter-screen for tau fibril formation inhibitors; AID 1463; tau K18 P301L Alexa594 fluorescence, heparin fibrillization; Potency, µM (titrated, usually from 57.7 µM), for the others: at the top dose activity change, negative = decrease; hit rate 0.93% among 280,000; further: potency means the concentration at half of the fitted maximal effect; nearly all actives have a fitted effect of over 55% in size
#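 Human K18 P301L tau (15 uM unlabeled plus 0.24 uM Alexa 594-labeled, final) in 100 mM sodium acetate pH 7 was mixed with compound and 20 uM heparin and incubated 6 hr at 37 C.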
# Tau fibril FP – blocks human tau fibril formation measured by polarization | AID 1468 | hit rate 0.39% among 280,000 | K18 P301L tau heparin fibrillization, Alexa594 FP, 6 h | Potency, µM (series often up to 57.7 µM), for the others: top-dose activity, negative = inhibition, usual class: inhibitors; further: potency means the concentration at half of the fitted maximal effect; nearly all actives have a fitted effect of over 55% in size
# Target sequence (P10636 561-689 P618L limits assumed): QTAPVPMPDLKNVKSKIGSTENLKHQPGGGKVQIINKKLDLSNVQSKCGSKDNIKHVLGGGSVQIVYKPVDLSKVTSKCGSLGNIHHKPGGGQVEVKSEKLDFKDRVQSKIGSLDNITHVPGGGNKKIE
#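 Recombinant K18 P301L […], labeled with Alexa 594 at 0.24 uM over 15 uM unlabeled; heparin inducer 20 uM final; 37 C, 6 hr; FP endpoint.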
# Tau ThT inhib – blocks human tau fibril formation measured by thioflavin T; P10636; recombinant tau K18 P301L, heparin-induced fibrillization, ThT fluorescence; Potency, µM (titrated, usually from 57.4 µM), for inactives: at the highest dose activity, negative = inhibition, most hits filed as inhibitors; hit rate 2.1% among 270,000; AID 1460; further: potency means the concentration at half of the fitted maximal effect; nearly all actives have a fitted effect of over 55% in size
#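 ThT emission at 510 nm, taken 1 hr after adding 30 uM dye, quantifies aggregates formed when 20 uM heparin acts on human tau K18 P301L for 6 hr at 37 C.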
# FBPA coupling cs – coupling enzyme interference in Giardia aldolase counter-screen; activity change, negative = inhibition, % at 58.2 µM, hits read low; coupling enzyme system counterscreen, AmpLite Red fluorescence; hit rate 0.67% among 290,000; in the data active means activity change below about -30%
#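 Coupling enzymes only (glyceraldehyde-3-phosphate) + compound, at 57.5 uM final, 10 min RT; add substrate/coupling/AmpLite Red mix, 20 min RT; fluorescence ex 525/em 598 nm. Actives flag coupling-system interference.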
# USP1-UAF1 inh – blocks the human USP1/UAF1 deubiquitinase complex | O94782 | recombinant USP1/UAF1, Ub-Rhodamine cleavage fluorescence | Potency, µM (highest dose often 57.1 µM), for inactives: at the top dose activity change, negative = inhibition, actives largely listed as inhibitors | hit rate 0.23% among 390,000; further: potency means the concentration at half of the fitted maximal effect; nearly all actives have a fitted effect of over 60% in size
#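 In this screen, compounds sit with the deubiquitinase complex (1nM) for 15 min at room temperature before Ub-Rho is added at 150nM final. Fluorescence rise is then followed for 6 reads every 60 seconds.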
# The depositor's hits bear a star; ? = inconclusive; . = no result shown; ! = not confirmed by another sample; [ ] = dose if it differs, or a comment. The list is not random: actives were taken first. Their share in the collection is about 2.3%. Unless noted, the call rests on the fitted dose curve; in most records, active means well fitted curve in the direction sought with a large enough effect; inconclusive means small, poorly fitted or top-dose-only effect, or another doubt; inactive means no such curve, though single readings can be large; an effect the other way counts as inactive or inconclusive. On the % scale 0 is the no-effect control and ±100 the full control effect.
SMILES,Tau fluor counter,Tau fibril FP,Tau ThT inhib,FBPA coupling cs,USP1-UAF1 inh
COc1ccc(C(c2c(O)ccc3ccccc23)N2CCOCC2)c(OC)c1 (centres undefined),-25.9%,-1.1%,11.2µM*,3.1,-19.4%
Cc1c(C)c2c(c(C)c1O)CC[C@@](C)(C(=O)O)O2,.,.,.,-34.1*,.
COc1cc(OC)c(OC)cc1/C=C1\Oc2cc(OCC(=O)N3Cc4ccccc4C[C@H]3C(=O)O)ccc2C1=O,.,.,.,1.8,14.1µM*
CC(C)=CCC/C(C)=C/CC/C(C)=C/CC/C(C)=C/CC1=C(C)C(=O)c2ccccc2C1=O,?,5.3%,?,-33.7*,-24.0%
c1ccc2c(c1)nc(N1CCOCC1)c1c3ccccc3[nH]c21,?,-12.6%,-5.3%,-44.6*,-0.3%
CC(=O)Oc1cc(OC(C)=O)c2c(=O)cc(-c3ccc(OC(C)=O)c(OC(C)=O)c3)oc2c1,?,?,?,1.1,.
CC1(OC(=O)C2CCCC2)C(=O)C=C2C=C(c3ccsc3)N(C3CCCC3)C=C2C1=O (centres undefined),-11.7%[11.6 µM],-1.0%[11.6 µM],?,-31.9*!,?
COc1ccc(C2c3cc(OC)c(OC)cc3CC(=O)N2c2cccc(C#N)c2)cc1 (centres undefined),-12.0%,-7.7%,0.2%,.,-12.6%
CCOc1ccccc1NC(=O)CCc1nc(-c2cccc(C)c2)no1,-28.7%,0.9%,-14.9%,.,-26.4%
CCc1sc(Nc2cccc(C)c2C)nc1-c1cc2cccc(OC)c2oc1=O,-11.1%,4.3%,-8.3%,.,-19.5%
COc1ccc(Nc2nc(-c3cccs3)nc3ccccc23)c(OC)c1,10µM*[quencher],-6.4%,?,-2.3,-9.4%
NCC1O[C@@H](OC2C(N)C[C@H](N)[C@@H](O[C@H]3OC(CO)C(O)C(N)C3O)C2O)C(N)C(O)C1O (some centres undefined),5.2%,-9.1%,-7.9%,-2.4,.
C[C@@](N)(Cc1ccc(O)c(O)c1)C(=O)O,?,?,4.47µM*,-10.9,.
CCOc1ccc(-c2nc(SCC(=O)Nc3ccc4c(c3)OCO4)c(-c3ccc(F)cc3)[nH]2)cc1,?,1.7%,?,.,-12.7%
CCn1c(C)cc(C=C2C(=O)c3ccccc3C2=O)c1C,-25.4%,7.2%,14.1µM*,-6.0,314.5%
COc1ccc(N2C(=O)/C(=C/c3cccs3)NC2=S)cc1,-24.7%,?,22.4µM*,2.3,-20.9%
C/C(O)=C(\N=Nc1cc(C)ccc1O)C(N)=O,?,13.1%,10µM*,-2.0,-2.8%
Cc1cc(=O)n2nc(N3CCC(C(=O)Nc4ccc(C(C)C)cc4)CC3)sc2n1,-14.4%,-2.0%,?,.,-20.4%
CCN(CC)S(=O)(=O)c1cccc(NC(=O)C2SC(=Nc3ccc(C)cc3C)C(C(=O)NC(C)COC)=C2N)c1 (centres undefined),25.1µM*[quencher],-0.3%,-13.9%,-1.4,-15.5%
Cc1ccc(N=Cc2cc(Cc3ccccc3Cl)cc([N+](=O)[O-])c2O)c(O)c1,?,?,7.94µM*,-28.6,17.8µM*
O=C(NCCc1ccccc1)c1nccc2ccccc12,.,.,.,.,-21.0%
Cc1c(-n2cc(C(=O)c3cc(F)ccc3O)cc(C#N)c2=O)c(=O)n(-c2ccccc2)n1C,-4.0%,9.4%,-4.7%,3.4,-20.6%
CCOc1ccc(NC2=C(OC)C(=O)c3ccccc3C2=O)cc1,?,?,10µM*,-29.3,?
CC(C)(C)C(=O)NNC(=O)C1CC1(c1ccccc1)c1ccccc1 (centres undefined),.,.,.,1.9,-8.3%
CCOc1cc(C(=O)Nc2ccc(-c3nc4ncccc4o3)cc2C)cc(OCC)c1OCC,-14.1%,-2.2%,-11.3%,.,-11.8%
SMILES,Tau fluor counter,Tau fibril FP,Tau ThT inhib,FBPA coupling cs,USP1-UAF1 inh
CCn1cc(/C=C/C(=O)Nc2ccn(Cc3c(F)c(F)cc(F)c3F)n2)cn1,-8.5%,?,22.4µM*,1.2,-13.8%
COc1ccc(NC(=S)Nc2cccc3cnccc23)cc1,-20.8%,?,?,-36.6*,-24.7%
CCNc1ncc2ncc(=O)n(C3CC3)c2n1,.,.,.,-2.1,.
N/C(=N\O)c1cn(Cc2ccccc2Cl)c2ccccc12,.,.,.,-1.0,-15.2%
O=C(Nc1ccc2nc(SCCOc3ccccc3Cl)sc2c1)c1cccs1,?,10µM*,12.5%,.,-9.3%
Cc1ccccc1-c1nc(N2CCNCC2)c2ccccc2n1,.,.,.,2.5,.
Cc1[nH]c2ccccc2c1N=Nc1ccc(F)cc1,14.1µM*[quencher],-1.6%,12.6µM*,-2.3,-20.5%
